Data reported in PubChem BioAssay (NCATS).
Inconclusive results are not listed. Calls of active or inactive are those of the source. Unless noted, the call rests on the fitted dose curve; in most records, active means well fitted curve in either direction with a large enough effect (not every such curve was filed as active); inconclusive means small, poorly fitted or top-dose-only effect, or another doubt; inactive means flat fitted curve, though single readings scatter.

Tests used:
[1] = target: Lysosomal acid glucosylceramidase (Homo sapiens) (UniProt P04062); test: Glucocerebrosidase-p2 (AID 348; in the data active means potency below about 10 µM; further: potency means the concentration at half of the fitted maximal effect); conditions: purified GBA, blue fluorogenic substrate, 40 min
Outline: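 Compounds titrated from 0.6 nM upwards against 0.2 nM enzyme in pH 5.9 citric acid/KH2PO4, taurocholate, tween-20; blue fluorogenic substrate 80 uM, 40 min room temperature, stopped and read Ex 365/Em 440 for AC50.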

[2] = AP1 Signaling Pathway (AID 357); conditions: ME-180 AP-1-bla reporter, EGF-induced, beta-lactamase ratio, 5 h; at 7.69 µM (top of the series) unless noted;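 further: ME-180 reporter cells stimulated with EGF at its EC50 level; on the % scale 0 is the no-effect control and ±100 the full control effect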
Outline: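 Read-out was the 460nm/530nm emission ratio (excitation 405nm) after CCF4 loading for 2.5 hours at room temperature. Cells carried an AP-1-driven beta-lactamase reporter, were stimulated with EC50 EGF plus compound for 5 hours, and AC50 values came from titrations.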

[3] = target: Cytochrome P450 1A2 (Homo sapiens) (UniProt P05177); test: p450-cyp1a2 (AID 410; calls by dose curve; further: potency means the concentration at half of the fitted maximal effect;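 on activity change, negative = inhibition: -100% = full effect of reference inhibitor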); conditions: recombinant CYP1A2, luciferin-ME demethylation, luminescence; series mostly up to 11.4 µM
Outline: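 Inhibition was calculated relative to 57 uM furafylline (full inhibition). The reaction used human CYP1A2 at 20nM with Luciferin-ME at its Km, 100uM, driven by an NADPH-regenerating system for 60 min at room temperature.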

[4] = NFAT Signaling Pathway (AID 444); conditions: Jurkat NFAT-bla M1, carbachol, beta-lactamase ratio, 5 h; at 7.69 µM (top of the series) unless noted;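 further: carbachol stimulus at about its EC50 of 1 µM final; on the % scale 0 is the no-effect control and ±100 the full control effect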
Outline: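 Read-out: CCF4 FRET ratio (460 nm/530 nm) after 1 h RT dye loading, used for %activity and AC50 from titration series. Cells: Jurkat NFAT-β-lactamase/M1 line, treated with compound plus 1 uM carbachol for 5 h, 37 °C.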

[5] = Stat Signaling Pathway (AID 446); conditions: ME-180 (cervical carcinoma) SIE beta-lactamase reporter, IL-6 stimulated, 5 h; at 7.69 µM (top of the series) unless noted;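 further: ME-180 cervical cancer cells given 40 pM IL-6 alongside compound; SIE-controlled beta-lactamase reporter measured as 460/530 nm FRET emission ratio; on the % scale 0 is the no-effect control and ±100 the full control effect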
Outline: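 IL-6/STAT signaling read in ME-180 cells via an SIE beta-lactamase reporter. Stimulus was 40 pM IL-6 (its AC50) for 5 hrs, so both activation and inhibition register.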

[6] = target: Glucocorticoid receptor (Homo sapiens) (UniProt P04150); test: GR-GFP Redistribution (AID 450;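 active means compounds whose dose series gives a full or clear partial fitted curve of increased nuclear translocation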; further: potency means the concentration at half of the fitted maximal effect); conditions: U2OS GR-GFP nuclear translocation, laser cytometry, 2 h
[7] = target: Glucocorticoid receptor (Homo sapiens) (UniProt P04150); test: GR-EFC Redistribution (AID 451; calls by dose curve; further: potency means the concentration at half of the fitted maximal effect); conditions: CHO-K1 GR-EFC translocation, beta-gal luminescence, 2 h
Outline: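 Translocation of GR-ED fusion to nuclear EA restores b-gal, read by luminescence after 1 h room-temperature detection. Engineered CHO-K1 biosensor cells, 1,000/well, exposed 2 h at 37 C to titrations up to 46 uM final.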

[8] = target: Mitogen-activated protein kinase 10 (Mus musculus) (UniProt Q61831); test: JNK3 AlphaScreen Assay (AID 530); conditions: JNK3 lysate, c-Jun phosphorylation; series mostly up to 11.4 µM;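 further: kinase came from lysate of stimulated human HepG2 cells; signal reports phosphorylation of biotinylated GST-cJun 1-79 at Ser73 with 10 µM ATP; on the % scale 0 is the no-effect control and ±100 the full control effect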
Outline: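 Room-temperature AlphaScreen kinase assay; pre-activated HepG2 lysate as JNK3 source, biotin-GST-cJun(1-79) substrate, 10 uM ATP, compound 15 min preincubation.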

[9] = target: 3',5'-cyclic-AMP phosphodiesterase 4B (Homo sapiens) (UniProt Q07343); test: qHTS Assay for Inhibitors of PDE-IV (AID 607; active means well fitted activation curve with a large enough effect in the main read-out, with a control signal flat, not every such curve was filed as active; further: % of control where 0% means no effect); conditions: HEK293 ACTOne CNG channel cells, membrane potential fluorescence; series mostly up to 22.9 µM
Outline: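 Live HEK293 cells with a modified cyclic nucleotide-gated (CNG) channel report intracellular cAMP via membrane-potential dye fluorescence (ex 535/em 590 nm). Endogenous PDE-IV was targeted. Compounds were tested at up to 22.9 uM final; RO 20-1724 100 uM served as control.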

[10] = target: Cytochrome P450 2C19 (Homo sapiens) (UniProt P33261); test: qHTS Assay for Inhibitors and Substrates of Cytochrome P450 2C19 (AID 899; active means well fitted inhibition curve with a large enough effect; further: nearly all actives have a fitted effect of over 60% in size; further: potency means the concentration at half of the fitted maximal effect); conditions: recombinant CYP2C19, luciferin-H EGE luminescence; series mostly up to 11.4 µM
Outline: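 Reactions contain 5nM enzyme, 10uM Luciferin-H EGE (KM) and 50mM KPO4; compound preincubates 10 min at 37C, NADPH regeneration starts turnover for 60 min. Luminescence after detection reagent gives activity.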

[11] = target: Cytochrome P450 2D6 (Homo sapiens) (UniProt P10635); test: qHTS Assay for Inhibitors and Substrates of Cytochrome P450 2D6 (AID 891; active means well fitted inhibition curve with a large enough effect; further: nearly all actives have a fitted effect of over 60% in size; further: potency means the concentration at half of the fitted maximal effect); conditions: recombinant CYP2D6, luciferin-ME EGE luminescence; series mostly up to 11.4 µM
Outline: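 Human CYP2D6 (5 nM) with 30 uM Luciferin-ME EGE (at Km) in 100 mM KPO4, compound preincubated 10 min, then NADPH regeneration system for 60 min at room temperature. Luciferin read by luminescence; normalized to 1.43 uM quinidine.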

Chain of Cytochrome P450 2C19 (Homo sapiens) (P33261 whole entry, looked up): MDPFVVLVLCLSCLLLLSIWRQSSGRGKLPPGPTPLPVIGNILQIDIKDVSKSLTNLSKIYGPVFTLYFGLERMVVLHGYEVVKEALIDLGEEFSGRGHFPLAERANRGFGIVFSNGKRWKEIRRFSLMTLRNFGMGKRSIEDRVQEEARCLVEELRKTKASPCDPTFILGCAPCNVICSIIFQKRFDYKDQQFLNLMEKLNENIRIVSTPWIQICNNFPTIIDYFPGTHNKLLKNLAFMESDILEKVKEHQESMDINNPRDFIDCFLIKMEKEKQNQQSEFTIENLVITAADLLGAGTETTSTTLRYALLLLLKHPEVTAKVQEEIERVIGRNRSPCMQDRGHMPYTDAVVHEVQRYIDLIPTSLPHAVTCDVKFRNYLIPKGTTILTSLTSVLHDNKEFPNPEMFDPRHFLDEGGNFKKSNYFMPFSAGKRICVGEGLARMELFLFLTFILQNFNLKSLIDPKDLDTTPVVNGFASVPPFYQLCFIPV
Chain of Glucocorticoid receptor (Homo sapiens) (P04150 whole entry, looked up, the tested form may be a part): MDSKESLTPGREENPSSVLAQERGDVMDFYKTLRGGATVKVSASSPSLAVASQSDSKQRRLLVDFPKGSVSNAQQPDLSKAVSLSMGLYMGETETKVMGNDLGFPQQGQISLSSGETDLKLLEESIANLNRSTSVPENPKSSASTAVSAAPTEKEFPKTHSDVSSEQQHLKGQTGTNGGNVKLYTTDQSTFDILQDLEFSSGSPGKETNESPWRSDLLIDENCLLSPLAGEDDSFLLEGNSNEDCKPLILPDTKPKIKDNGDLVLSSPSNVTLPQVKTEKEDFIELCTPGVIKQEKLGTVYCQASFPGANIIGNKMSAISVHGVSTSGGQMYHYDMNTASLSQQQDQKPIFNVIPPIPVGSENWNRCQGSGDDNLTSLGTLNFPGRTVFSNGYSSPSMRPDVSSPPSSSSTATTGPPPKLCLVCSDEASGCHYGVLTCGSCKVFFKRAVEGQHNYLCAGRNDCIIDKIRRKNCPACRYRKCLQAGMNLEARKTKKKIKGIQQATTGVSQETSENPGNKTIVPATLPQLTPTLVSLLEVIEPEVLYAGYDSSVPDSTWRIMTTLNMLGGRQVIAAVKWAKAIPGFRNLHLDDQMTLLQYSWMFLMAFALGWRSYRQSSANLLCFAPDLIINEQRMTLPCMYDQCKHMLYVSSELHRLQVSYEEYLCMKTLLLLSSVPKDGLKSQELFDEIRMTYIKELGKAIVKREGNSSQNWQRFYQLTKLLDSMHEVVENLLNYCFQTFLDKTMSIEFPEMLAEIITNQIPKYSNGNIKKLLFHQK
Chain of 3',5'-cyclic-AMP phosphodiesterase 4B (Homo sapiens) (Q07343 whole entry, looked up): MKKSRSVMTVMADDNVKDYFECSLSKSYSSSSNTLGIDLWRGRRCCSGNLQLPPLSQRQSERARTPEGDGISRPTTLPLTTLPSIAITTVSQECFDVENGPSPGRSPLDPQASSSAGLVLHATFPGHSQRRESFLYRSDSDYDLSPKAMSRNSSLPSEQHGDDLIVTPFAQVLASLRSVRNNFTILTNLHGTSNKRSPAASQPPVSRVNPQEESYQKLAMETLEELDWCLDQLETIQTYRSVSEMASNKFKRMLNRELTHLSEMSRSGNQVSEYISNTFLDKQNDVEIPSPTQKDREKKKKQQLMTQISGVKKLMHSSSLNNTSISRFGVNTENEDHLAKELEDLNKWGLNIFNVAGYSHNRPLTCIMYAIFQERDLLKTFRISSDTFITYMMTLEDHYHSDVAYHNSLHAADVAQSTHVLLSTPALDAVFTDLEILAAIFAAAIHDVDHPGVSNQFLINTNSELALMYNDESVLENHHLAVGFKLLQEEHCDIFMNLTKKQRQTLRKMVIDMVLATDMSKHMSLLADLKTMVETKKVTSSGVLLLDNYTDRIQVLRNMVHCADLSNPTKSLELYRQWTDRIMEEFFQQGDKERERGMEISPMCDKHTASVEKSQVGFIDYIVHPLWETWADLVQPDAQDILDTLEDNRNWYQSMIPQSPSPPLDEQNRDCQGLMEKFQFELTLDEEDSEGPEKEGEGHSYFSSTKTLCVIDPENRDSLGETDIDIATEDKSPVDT
Chain of Lysosomal acid glucosylceramidase (Homo sapiens) (P04062 whole entry, looked up): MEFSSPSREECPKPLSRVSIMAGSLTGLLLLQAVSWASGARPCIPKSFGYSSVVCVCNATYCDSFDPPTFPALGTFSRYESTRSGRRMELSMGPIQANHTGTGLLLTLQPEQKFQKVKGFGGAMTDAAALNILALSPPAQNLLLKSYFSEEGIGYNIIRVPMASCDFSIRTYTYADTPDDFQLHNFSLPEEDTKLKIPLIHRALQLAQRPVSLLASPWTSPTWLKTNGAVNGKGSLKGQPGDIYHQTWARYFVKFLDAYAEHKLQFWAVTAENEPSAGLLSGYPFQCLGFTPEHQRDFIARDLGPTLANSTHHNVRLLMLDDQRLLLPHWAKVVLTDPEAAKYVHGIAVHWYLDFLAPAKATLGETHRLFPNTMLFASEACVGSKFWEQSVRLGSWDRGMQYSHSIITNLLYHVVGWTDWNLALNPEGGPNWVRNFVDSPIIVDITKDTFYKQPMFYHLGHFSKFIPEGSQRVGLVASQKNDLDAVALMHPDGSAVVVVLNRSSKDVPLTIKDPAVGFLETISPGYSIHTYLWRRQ
Chain of Cytochrome P450 1A2 (Homo sapiens) (P05177 whole entry, looked up): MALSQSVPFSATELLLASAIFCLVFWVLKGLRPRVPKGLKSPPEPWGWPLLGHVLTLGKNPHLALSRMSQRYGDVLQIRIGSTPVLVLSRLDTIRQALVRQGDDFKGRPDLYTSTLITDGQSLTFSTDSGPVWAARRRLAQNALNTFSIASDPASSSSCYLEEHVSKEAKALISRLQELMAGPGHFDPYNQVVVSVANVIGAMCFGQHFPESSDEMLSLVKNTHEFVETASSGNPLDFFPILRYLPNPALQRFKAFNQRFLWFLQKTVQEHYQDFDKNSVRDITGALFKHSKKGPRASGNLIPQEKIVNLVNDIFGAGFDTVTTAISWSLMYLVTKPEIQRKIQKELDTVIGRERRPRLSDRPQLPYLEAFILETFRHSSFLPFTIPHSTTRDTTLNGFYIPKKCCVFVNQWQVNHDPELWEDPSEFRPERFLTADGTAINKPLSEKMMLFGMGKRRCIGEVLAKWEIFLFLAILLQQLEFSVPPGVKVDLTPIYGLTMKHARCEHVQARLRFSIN
Chain of Cytochrome P450 2D6 (Homo sapiens) (P10635 whole entry, looked up): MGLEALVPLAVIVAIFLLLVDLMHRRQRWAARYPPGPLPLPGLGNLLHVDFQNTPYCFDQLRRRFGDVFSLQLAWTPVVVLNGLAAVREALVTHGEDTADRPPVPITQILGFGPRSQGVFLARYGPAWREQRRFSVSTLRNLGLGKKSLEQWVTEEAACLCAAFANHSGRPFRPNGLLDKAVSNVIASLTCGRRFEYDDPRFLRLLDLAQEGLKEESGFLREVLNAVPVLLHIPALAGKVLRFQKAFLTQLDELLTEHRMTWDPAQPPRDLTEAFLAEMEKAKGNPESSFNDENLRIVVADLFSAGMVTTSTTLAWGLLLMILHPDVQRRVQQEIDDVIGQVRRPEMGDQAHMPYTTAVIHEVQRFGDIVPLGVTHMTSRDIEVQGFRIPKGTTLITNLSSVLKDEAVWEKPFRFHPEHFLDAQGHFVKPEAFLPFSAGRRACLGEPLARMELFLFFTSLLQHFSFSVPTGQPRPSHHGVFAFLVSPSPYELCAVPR

CCCn1cnc2c(SCC(=O)O)nc(N)nc21
inactive: Potency [1] > 11.4 µM | activity change, negative = inhibition [2] 0.287% | Potency [3] | activity change, negative = inhibition [4] -8.4% | activity, negative = inhibition [5] -4.97% | Potency [6] > 46 µM | Potency [7] > 9.22 µM | Potency [8] | Potency [9] | Potency [10]

O=C(C[C@@H](c1ccccc1)N1CCCCC1)c1ccccc1
active: Potency [3] 1.26 µM | Potency [10] 2.51 µM
inactive: Potency [1] > 11.4 µM | activity change, negative = inhibition [2] 2.69% | activity change, negative = inhibition [4] 5.6% | activity, negative = inhibition [5] -14.9% | Potency [6] > 46 µM | Potency [7] > 9.22 µM | Potency [8] | Potency [9]

CN(C)Cc1ccc(C(C)(C)C)cc1-c1cc(C(C)(C)C)ccc1CN(C)C
inactive: Potency [1] > 11.4 µM | activity change, negative = inhibition [2] -1.36% | activity change, negative = inhibition [4] 6.36% | activity, negative = inhibition [5] -4.38% | Potency [6] > 46 µM | Potency [7] > 9.22 µM | Potency [8] | Potency [9] | Potency [10]
active: Potency [3] 3.98 µM

OC[C@@H]1O[C@@H](O)[C@H](N=Cc2ccc3c(c2)OCO3)[C@@H](O)[C@@H]1O
inactive: Potency [1] > 11.4 µM | activity change, negative = inhibition [2] 5.99% | activity change, negative = inhibition [3] -24.4% [at 2.29 µM] | activity change, negative = inhibition [4] 3.26% | activity, negative = inhibition [5] 2.95% | Potency [6] > 46 µM | Potency [7] > 9.22 µM | Potency [8] | Potency [9] | Potency [10]

CC(=O)CC(=O)Nc1ccc2ccccc2c1
inactive: Potency [1] > 11.4 µM | activity change, negative = inhibition [2] 6.48% | activity change, negative = inhibition [4] 11.8% | activity, negative = inhibition [5] 6.17% | Potency [6] > 46 µM | Potency [7] > 9.22 µM | Potency [8] | Potency [9] | Potency [10]
active: Potency [3] 2 µM

C[C@@H]1O[C@@H](O)[C@@H](O)[C@H](O)[C@H]1O
inactive: Potency [1] > 11.4 µM | activity change, negative = inhibition [2] -1.53% | Potency [3] | activity change, negative = inhibition [4] 13.9% | activity, negative = inhibition [5] 6.79% | Potency [6] > 46 µM | Potency [7] > 9.22 µM | Potency [8] | Potency [9] | Potency [10]

O=C(O)CSSCC(=O)O
inactive: Potency [1] > 11.4 µM | activity change, negative = inhibition [2] 5.08% | Potency [3] | activity change, negative = inhibition [4] 15.8% | activity, negative = inhibition [5] 17.7% | Potency [6] > 46 µM | Potency [7] > 9.22 µM | Potency [8] | Potency [9] | Potency [11] | Potency [10]

C=C1CCO[C@@]2([C@H](O)[C@@](C)(O)CO)NC(=O)[C@]1(O)NC2=O
inactive: Potency [1] > 11.4 µM | activity change, negative = inhibition [2] 5.8% | activity change, negative = inhibition [3] -4% [at 2.29 µM] | activity change, negative = inhibition [4] -4.59% | activity, negative = inhibition [5] 2.56% | Potency [6] > 46 µM | Potency [7] > 9.22 µM | Potency [8] | Potency [9] | Potency [10]

Cn1c(=O)c2c(nc(C(=N)SCC(=O)O)n2C)n(C)c1=O
inactive: Potency [1] > 11.4 µM | activity change, negative = inhibition [2] -5.29% | activity change, negative = inhibition [4] 4.58% | activity, negative = inhibition [5] -6.13% | Potency [6] > 46 µM | Potency [7] > 9.22 µM | Potency [8] | Potency [9] | Potency [10]
active: Potency [3] 1.26 µM

CN(Cc1cc(Cl)cc(Cl)c1O)Cc1c(O)ccc2ccccc12
active: Potency [3] 0.631 µM | Potency [11] 1.26 µM | Potency [10] 1.26 µM
inactive: Potency [1] > 11.4 µM | activity change, negative = inhibition [2] -8.51% | activity change, negative = inhibition [4] -4.41% | activity, negative = inhibition [5] -1.99% | Potency [6] > 46 µM | Potency [7] > 9.22 µM | Potency [8] | Potency [9]

CC[C@@H]1CC(=O)N(SC[C@H](N)C(=O)O)C1=O
inactive: Potency [1] > 11.4 µM | activity change, negative = inhibition [2] 1.56% | Potency [3] | activity change, negative = inhibition [4] 12.4% | activity, negative = inhibition [5] 1.84% | Potency [6] > 46 µM | Potency [7] > 9.22 µM | Potency [8] | Potency [9] | Potency [10]

Clc1ccc(-c2nnc(-c3cccc4ccccc34)o2)cc1Cl
inactive: Potency [1] > 11.4 µM | activity change, negative = inhibition [2] -2.21% | activity change, negative = inhibition [4] 18.6% | activity, negative = inhibition [5] 10.3% | Potency [6] > 46 µM | Potency [7] > 9.22 µM | Potency [8] | Potency [9] | Potency [10]
active: Potency [3] 2 µM

Oc1c(Br)cc(Br)cc1CN(Cc1cc(Br)cc(Br)c1O)C1CCCCC1
active: Potency [3] 3.16 µM | Potency [11] 0.251 µM | Potency [10] 0.316 µM
inactive: Potency [1] > 11.4 µM | activity change, negative = inhibition [2] 6.04% | activity change, negative = inhibition [4] 5.11% | activity, negative = inhibition [5] -17.9% | Potency [6] > 46 µM | Potency [7] > 9.22 µM | Potency [8] | Potency [9]

O=C(CC1(O)CCCCC1)OC1CCCC1
inactive: Potency [1] > 11.4 µM | activity change, negative = inhibition [2] 8.55% | Potency [3] | activity change, negative = inhibition [4] 16.8% | activity, negative = inhibition [5] 4.14% | Potency [6] > 46 µM | Potency [7] > 9.22 µM | Potency [8] | Potency [9]
active: Potency [10] 1.58 µM

N=c1ccn2c(n1)O[C@H]1[C@@H](OP(=O)(O)O)[C@H](CO)O[C@H]12
inactive: Potency [1] > 11.4 µM | activity change, negative = inhibition [2] 1.47% | activity change, negative = inhibition [3] -3.1% [at 2.29 µM] | activity change, negative = inhibition [4] 19.9% | activity, negative = inhibition [5] -1.19% | Potency [6] > 46 µM | Potency [7] > 9.22 µM | Potency [8] | Potency [9] | Potency [10]

Clc1ccc(-c2noc(CN3CCCCC3)n2)cc1
active: Potency [3] 0.631 µM | Potency [10] 1.58 µM
inactive: Potency [1] > 11.4 µM | activity change, negative = inhibition [2] 1.13% | activity change, negative = inhibition [4] 2.07% | activity, negative = inhibition [5] -0.202% | Potency [6] > 46 µM | Potency [7] > 9.22 µM | Potency [8] | Potency [9]

Cc1ccc([C@@]2(C)CC/C(=N/N=C3\CC[C@](C)(c4ccc(C)c(C)c4)c4cc(C)c(C)cc43)c3cc(C)c(C)cc32)cc1C
inactive: Potency [1] > 11.4 µM | activity change, negative = inhibition [2] 5.94% | Potency [3] | activity change, negative = inhibition [4] 7.12% | activity, negative = inhibition [5] 4.03% | Potency [6] > 46 µM | Potency [7] > 9.22 µM | Potency [8] | Potency [9] | Potency [10]

Cc1cc(C(C)(C)C)cc(CNC2CCCCC2)c1O
inactive: Potency [1] > 11.4 µM | activity change, negative = inhibition [2] 8.19% | activity change, negative = inhibition [4] 22.7% | activity, negative = inhibition [5] 10.5% | Potency [6] > 46 µM | Potency [7] > 9.22 µM | Potency [8] | Potency [9]
active: Potency [3] 3.16 µM | Potency [11] 0.501 µM | Potency [10] 0.02 µM

O=C(O)CCSCc1ccccc1
inactive: Potency [1] > 11.4 µM | activity change, negative = inhibition [2] 4.81% | Potency [3] | activity change, negative = inhibition [4] -0.126% | activity, negative = inhibition [5] -0.355% | Potency [6] > 46 µM | Potency [7] > 9.22 µM | Potency [8] | Potency [9] | Potency [10]
